The list is a sample of the results.
aSyn UTR act = Activators via SNCA 5'UTR binding, MLPCN; 300,000 tested, 7.1% active; alpha-synuclein 5'UTR reporter, activators screen; activity score, % (tested at 7.5 µM), hits read low; AID 1814; in the data active means activity score below about -60%
* marks the source's active call; other numbers are inactive results.

SMILES	aSyn UTR act
O=C(c1cc(COc2c(F)cccc2F)on1)N1C[C@H]2CC[C@H]1C2	-114*
Cc1nc(-c2ccc(NC(=O)c3ccccc3Br)cc2)cs1	-161*
CCCC(=O)Nc1ccc(NC(=O)c2ccco2)cn1	-93*
O=C(COc1ccccc1)NCCSc1ccccc1	-99*
NC(=O)c1ccccc1N/C=C/C(=O)c1ccc(F)cc1	-65*
CCOc1ccc(CC(=O)Nc2ccc(-c3ccc4nnc(C)n4n3)cc2)cc1	-87*
Cc1ccnc(NC(=O)c2cc3ccccc3oc2=O)c1	-202*
CCC1(c2ccc(Cl)cc2)NC(=S)N(c2ccc(C)c(C)c2)N1 (stereo unspecified)	-67*
Nc1ccc(C(=O)N/N=C/c2ccccc2)cc1	-140*
C/C(CC(=O)Nc1cc(C)ccn1)=N\NC(=O)c1cccc(C)c1O	-63*
Cc1cc(NO)nc(-c2ccc(Br)cc2)n1	-278*
Nc1ccccc1NC(=O)c1ccccc1N	-139*
O=[N+]([O-])c1cccc(C2Nc3cccc4cccc(c34)N2)c1	-72*
Cc1cc(C)nc(N/N=C/c2cccc(Cl)c2)n1	-93*
COC(=O)c1oc2ccccc2c1N	-63*
COc1ccc(-c2csc(NC(=O)COC(=O)c3ccco3)n2)cc1	-140*
CCCc1cc(C(=O)Nc2cc(C)ccc2O)no1	-250*
CCOc1cc(/C=C/c2nc3ccccc3c(=O)[nH]2)ccc1O	-133*
Cc1ccccc1C(=O)c1cccn1CC(=O)NCc1ccccc1Cl	-100*
CCC(=O)Nc1ccc2c(c1)ncn2-c1ccc(C)cc1	-77*
Cc1cc(C)n(-c2nc3ccccc3c(=O)n2OCC(N)=O)n1	-63*
CCOC(=O)c1cnc2c(-c3ccccc3)cnn2c1C	-112*
COc1ccc(OCc2cc(C(=O)NCC3CCCCO3)no2)c(Cl)c1 (stereo unspecified)	-152*
O=C(Nc1cccc(Cl)c1)c1cnc[nH]1	-87*
CCOC(=O)c1c(N/N=C/c2ccncc2)n[nH]c1C	-81*
SMILES	aSyn UTR act
CC1CCN(C(=O)Cn2cnc3c(cnn3C(C)(C)C)c2=O)CC1	-85*
C/C(=N\NC(=O)c1ccoc1C)c1cccnc1	-117*
COc1ccc(-c2nc(-c3ccc(NC(=O)c4ccncc4)cc3)no2)cc1OC	-155*
O=C(Nc1ncc2c(n1)CC(c1ccco1)CC2=O)c1ccccc1 (stereo unspecified)	-72*
COc1cccc2sc3ccc(NCc4ccc5c(c4)OCO5)cc3c(=O)c12	-63*
CCOC(CNC(=O)c1ccc2nc(N3CCC(C)CC3)sc2c1)OCC	-180*
Cc1ccc(/C=N/c2sc3c(c2C#N)CCC3)s1	-146*
COc1cccc(-c2nnc3sc(-c4ccco4)nn23)c1	-95*
CCN(CC)c1ccc(/C=N/NC(=O)c2ccc(Br)o2)cc1	-160*
Cc1ccc2c(CC(=O)Nc3sccc3C(N)=O)coc2c1	-183*
C=CCN(C(=O)CCc1ccccc1OC)c1nc(-c2ccc(S(C)(=O)=O)cc2)cs1	71
O=C(Nc1ccc(N2CCCCC2)cc1)c1ccccn1	114
Clc1ccc(OCc2nc(-c3ccncc3)no2)cc1	-126*
O=C(Nc1ccccc1)Nc1ccc(Br)cc1F	-163*
COCCCNC(=S)NNC(=O)C1CC1c1ccc(C(C)(C)C)cc1 (stereo unspecified)	-100*
O=C(Nc1cccc(C(F)(F)F)c1)c1cnc2n(c1=O)CCS2	-108*
CCn1ncc(/C=C/C(=O)c2ccccc2)c1C	-70*
Cc1nn(Cc2ccc(F)cc2)c2sc(C(=O)Nc3ccc(N4CCOCC4)cc3N3CCOCC3)cc12	61
CCCc1cc(C(=O)NCCc2ccccc2)no1	-91*
CCc1nonc1NC(=O)c1oc2cc(C)c(C)cc2c1C	-127*
CC1CN(C(=O)Nc2ccc3snnc3c2)c2ccccc21 (stereo unspecified)	-67*
O=C1/C(=C/c2cccs2)SC(=S)N1CCC(=O)N1CCCCC1CCO (stereo unspecified)	-109*
Cc1ccc(C)c(NC(=S)NNC(=O)c2csc(C)c2C)c1	-92*
O=C(NC(=S)Nc1ccccc1O)c1ccc(Cl)cc1Cl	-106*
CCOC(=O)c1sc(=NC(=O)c2ccccc2)n(C)c1C	-134*
SMILES	aSyn UTR act
O=c1sc2ccccc2n1CCOc1ccccc1	-133*
Cc1cc(C)n(C(N)=NC(=O)c2ccc([N+](=O)[O-])cc2)n1	-154*
Cc1ccc(SCC(=O)Nc2cccc(C)c2)cc1	-135*
N/C(=N\OC(=O)CC1CCCCC1)c1ccc(Br)cc1	-83*
CCn1c(=NC(=O)c2ccco2)sc2cccc(F)c21	-126*
O=C(CCCc1ccccc1)N1CCc2ccccc21	-117*
C#CC(C)(C)NC(=O)c1ccc(-c2ccccc2F)cc1	-89*
CCc1nc2ccc(C(=O)NCCc3ccco3)cc2nc1CC	-63*
Cc1occc1C(=O)Nc1nnc(-c2cccs2)s1	-351*
Cc1csc(SCC(=O)Nc2nc3ccccc3s2)n1	-100*
COc1ccccc1C(=O)NNC(=S)NC(=O)c1cccs1	73
COc1ccc2nc(NC(=O)Nc3ccccc3OC)sc2c1	-89*
COc1ccc(C(=O)NC(=S)NNC(=O)c2cnccn2)cc1OC	90
C/C(=N\N=c1/sc2ccccc2n1C)c1ccc(N2CCOCC2)cc1	-132*
COc1ccc(N=c2oc3ccccc3cc2C(=O)Nc2ccccn2)cc1OC	-107*
Cc1cc(/C=C2\SC(=S)N(C)C2=O)c(C)n1-c1ccccc1O	-126*
Cc1cc(O)ccc1Nc1nc2ccccc2nc1Nc1ccc(O)cc1C	-106*
O=C(OCc1ccccc1)N1CCc2ccccc21	-119*
CC(C)c1ccc(C(=O)N/N=C/c2cccc(Cl)c2Cl)cc1	-66*
COc1cccc2cc(C(=O)c3ccccc3)oc12	-132*
Nc1c(-c2ccc(Cl)cc2)nnn1-c1ccccc1	-159*
O=C(CCc1ccccc1)Nc1ccc2c(c1)OCCO2	-102*
COc1ccc(C=Nc2cccnc2N)cc1	-67*
CNC(=O)C1CCN(S(=O)(=O)c2c(C)noc2/C=C/c2ccccc2F)CC1	-69*
O=[N+]([O-])c1ccc(COc2ccccc2/C=N/O)cc1	-132*
SMILES	aSyn UTR act
COc1ccc(NC(=O)CN2CCCCC2)c([N+](=O)[O-])c1	-98*
O=C(ONc1ccc(N=NC(=O)c2ccccc2O)cc1)c1ccccc1	-86*
S=C(NCc1ccccn1)Nc1cccc(Cl)c1	-73*
COc1cc(C(=O)N/N=C/C2CC=CCC2)cc(OC)c1OC (stereo unspecified)	108
CN(C)S(=O)(=O)c1cccc(NC(=O)c2ccc3c(c2)OCCO3)c1	-119*
CCOc1ccc(NC(=O)c2ccccc2O)cc1	-66*
COc1ccc(NS(=O)(=O)c2ccc(N3CCCC3)c(NC(=S)Nc3cccc(C)c3C)c2)cc1	-132*
O=C(Nc1ccc2c(c1)nc1n2CCOC1)C1CCCCC1	-106*
O=S(=O)(/N=C(/NC(=S)Nc1ccccc1)c1ccccc1)c1ccc(Cl)cc1	-99*
COC(=O)c1ccc(NC(=O)c2ccc3nc(C)sc3c2)cc1	-180*
COc1ccccc1NC(=O)COc1ccc(C(F)(F)F)cc1[N+](=O)[O-]	-73*
C=CCNc1nc(Nc2ccccc2F)nc(OCC)n1	-122*
Cc1occc1C(=O)Nc1ccc2ccccc2c1	-128*
N#Cc1cc2cc3c(cc2nc1N1CCCCC1)OCCO3	-222*
COc1ccc(CCC(=O)Nc2ccc(-c3noc(-c4ccc(OC)c(OC)c4)n3)cc2)cc1	-158*
COc1ccc(NC(=O)c2cccc(OC(F)F)c2)cc1Cl	-197*

Assay outcomes (PubChem)
